Rab9 promoter act = qHTS Assay for Rab9 Promoter Activators; AID 485297, 2010; 2.8% of 320,000 active; Huh7 Rab9 promoter-luciferase reporter, luminescence, 24 h; Potency, µM (titrated, usually from 9.22 µM), without a hit: at the highest dose activation, negative = inhibition, actives largely listed as activators; further: % of control where 0% means no effect; nearly all actives have a fitted effect of over 60% in size
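Luminescence from Amplite-detected luciferase (10 minutes, ambient) reports Rab9 promoter activation. Before that, stable Rab9-luciferase Huh7 cells (1500/well, reduced-serum OP-MEM I plus 10% FBS) were exposed to compound for 24 hours at 37C.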
FLuc counter = qHTS profiling assay for firefly luciferase inhibitor/activator using purifed enzyme and Km concentrations of substrates (counterscreen for miR-21 project); Luciferin 4-monooxygenase (Photinus pyralis), P08659; purified FLuc, Km substrates, luminescence inhibition; Potency, µM (doses to about 57.5 µM), inactives show at the highest dose activity change, negative = inhibition, hits mostly inhibitors; 6.9% of 360,000 active; AID 588342, 2011;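 further: plate controls were vehicle for no effect and reference inhibitor for full effect; nearly all actives have a fitted effect of over 55% in size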
Target sequence (P08659 whole entry, looked up): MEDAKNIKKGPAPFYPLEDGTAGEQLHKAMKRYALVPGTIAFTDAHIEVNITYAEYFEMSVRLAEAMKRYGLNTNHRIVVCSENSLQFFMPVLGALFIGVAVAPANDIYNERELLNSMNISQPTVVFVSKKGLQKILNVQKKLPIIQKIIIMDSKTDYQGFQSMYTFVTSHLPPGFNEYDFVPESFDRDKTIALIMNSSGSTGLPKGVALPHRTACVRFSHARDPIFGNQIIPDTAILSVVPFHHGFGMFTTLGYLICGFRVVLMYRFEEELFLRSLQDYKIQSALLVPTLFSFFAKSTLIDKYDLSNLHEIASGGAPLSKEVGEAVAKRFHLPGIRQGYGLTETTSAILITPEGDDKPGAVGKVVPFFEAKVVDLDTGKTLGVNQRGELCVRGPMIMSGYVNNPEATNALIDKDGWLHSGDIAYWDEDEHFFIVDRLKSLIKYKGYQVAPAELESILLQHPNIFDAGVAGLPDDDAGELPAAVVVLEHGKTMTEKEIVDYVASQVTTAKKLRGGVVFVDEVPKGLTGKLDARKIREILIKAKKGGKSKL
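Purified P. pyralis luciferase (10nM final) with 10uM D-luciferin and 10uM ATP (Km levels) in 50mM Tris acetate pH 7.5, 10mM Mg acetate, 0.01% Tween-20, 0.05% BSA; qHTS 6-point titration, ~60 µM downward; luminescence read.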
NPC1 promoter act = qHTS Assay for NPC1 Promoter Activators. Huh7 NPC1 promoter luciferase reporter, 24 h. Potency, µM (titrated, usually from 9.22 µM), inactives show at the highest dose activation, usual class: activators. 2.4% of 320,000 active; further: % of control where 0% means no effect; nearly all actives have a fitted effect of over 60% in size
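Huh7 cells stably carrying NPC1 promoter–luciferase, plated in Opti-MEM with 10% FBS for 2 h, were exposed to compound in DMSO for 24 h at 37 °C; luciferase reagent was added for 10 min and luminescence read.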
SMN2 splice enh = qHTS Assay for Enhancers of SMN2 Splice Variant Expression; AID 1458, 2008; HEK293 SMN2-luciferase splicing reporter, luminescence, 30-36 h; Potency, µM (highest dose often 46.1 µM), for the others: top-dose activity change, positive = activation, usual class: activators; 2.8% of 210,000 active; further: % of control where 0% means no effect; nearly all actives have a fitted effect of over 55% in size
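HEK293 cells carry an SMN2 […]–luciferase reporter in which exon 7 inclusion puts luciferase in frame. Cells were plated 10-12 h before compound addition, then incubated 30-36 h at 37C. ONE-Glo luminescence was read; sodium butyrate at 4.5 mM final served as control.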
ELG1 genotoxic = qHTS screen for small molecules that induce genotoxicity in human embryonic kidney (HEK293T) cells expressing luciferase-tagged ELG1; HEK293T ELG1-luciferase reporter, luminescence, 16 h; Potency, µM (top dose mostly 46 µM), without a hit: at the highest dose activity change, positive = activation, most hits filed as activators; 1.3% of 330,000 active; further: % of control where 0% means no effect; nearly all actives have a fitted effect of over 60% in size
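Quantitative HTS format in 1536-well plates. HEK293T ELG1-luciferase reporter cells receive test compound and are incubated 16 hr at 37 °C, 5% CO2; ONE-Glo added, 30 min room temperature, then luminescence read.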
ELG1 DNA repair = qHTS screen for small molecules that inhibit ELG1-dependent DNA repair in human embryonic kidney (HEK293T) cells expressing luciferase-tagged ELG1; HEK293T ELG1-luciferase reporter, luminescence, 16 h; DNA damage induced by 5-fluorouridine; Potency, µM (titrated, usually from 46.1 µM), without a hit: top-dose activity change, negative = inhibition, actives largely listed as inhibitors; 2.3% of 330,000 active; further: on the % scale 0 is the no-effect control and ±100 the full control effect; nearly all actives have a fitted effect of over 55% in size
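Luminescence from the luciferase reporter, measured 30 min after ONE-Glo reagent at room temperature, was the read-out. Beforehand, 2,000 cells per well were exposed for 16 hr at 37 °C to 5-fluorouridine together with compound or vehicle.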
The depositor's hits bear a star; ? = inconclusive; · = no result given; [ ] = dose if it differs, or a comment. Only some compounds are listed: those with a hit (about 9.2% of all), similar ones and a draw of the others. The call rests on the fitted dose curve; in most records, active means well fitted curve in the direction sought with a large enough effect; inconclusive means small, poorly fitted or top-dose-only effect, or another doubt; inactive means no such curve, though single readings can be large; an effect the other way counts as inactive or inconclusive. Potency means the concentration at half of the fitted maximal effect.

SMILES | Rab9 promoter act | FLuc counter | NPC1 promoter act | SMN2 splice enh | ELG1 genotoxic | ELG1 DNA repair
CCCC(=O)Nc1cccc(-c2cn3cccnc3n2)c1 | -4% | -19% | 4% | 7% | 9% | ?
CC(=O)c1cccc(NC(=O)Nc2ccc3c(c2)OCO3)c1 | 2.5µM* | 4.8µM* | 3.5µM* | · | 2% | ?
CCN(CC)c1ccc(NC2=C(Cl)C(=O)c3ccccc3C2=O)cc1 | -35% | 12µM* | -38% | -109% | 2.9µM* | ?
COc1cccc(OC)c1C(=O)OCC(=O)Nc1ccc(OC(F)(F)F)cc1 | -2% | -3% | 26% | 0% | -5% | 21µM*
COc1cc(C(=S)N2CCN(c3ccccc3Cl)CC2)cc(O)c1O | 0% | -14% | -2% | -71% | -9% | -20%
CCCc1cc(=O)n2[nH]c(-c3ccc(Br)cc3)cc2n1 | 3.5µM* | ? | ? | 11µM* | 17% | ?
CNC(=O)NC(=O)CSc1ccc(S(=O)(=O)N2CCOCC2)cn1 | -1% | -5% | 0% | · | 1% | 16%
O=C(Nc1nnc(S(=O)(=O)N2CCCc3ccccc32)s1)c1ccccc1Br | · | 6% | · | · | · | ·
COCCNC(=O)c1nc2ccccc2s1 | 26% | 17µM* | 0% | 14% | 16% | ?
COc1ccc(NS(=O)(=O)c2ccc3nc(COc4cccc5ccccc45)[nH]c3c2)cc1 | -1% | 0% | -1% | -15%[1.84 µM] | -10% | 23µM*
CC1(C)CCC(=O)N2CC[C@H]3C[C@H](OC(=O)Nc4ccccc4)C[C@@H]1[C@H]32 | ? | 19µM* | ? | · | 19% | ?
Cc1ccccc1Nc1c(-c2ccncc2)nc2ccc(Cl)cn12 | 12% | -4% | -7% | 10µM* | -9% | -7%
CC(=O)Nc1ccc(NC(=O)COC(=O)CCCc2c[nH]c3ccccc23)cc1 | -2% | -14% | -1% | · | -3% | 1%
C(=N\Nc1ccc2ccccc2n1)/c1ccc2c(c1)OCCO2 | -20% | 0.067µM* | -23% | -77% | ? | ?
C=CCNc1oc(-c2ccc(OC)cc2)nc1C#N | 2.8µM* | 8.5µM* | ? | ? | 15µM* | ?
CCOC(=O)c1cc(-c2nnc(-c3ccc(Cl)cc3)o2)c(C)nc1C | -3% | 1% | 0% | -18% | 2% | 0%
N#CC(=C=[N-])c1nc2ccccc2nc1-[n+]1cccc(NC(=O)c2cccs2)c1 | 2% | 3% | -8% | · | 2% | -4%
C[C@H](NC(=O)c1ccc(Cl)cc1)C(=O)NCCc1ccc(S(N)(=O)=O)cc1 | -3% | 2% | 0% | -3% | 1% | 4%
COc1cccc(NC(=O)c2csc3c2CCCC3)c1 | ? | 9.5µM* | ? | 14µM* | ? | ?
O=C(NCc1ccccc1Cl)c1ccc(S(=O)(=O)NCc2ccco2)cc1 | 2% | 0% | -5% | · | -1% | -4%
O=c1c2ccccc2nc(/C=C/c2ccc([N+](=O)[O-])o2)n1CCCO | -43% | 1% | -38% | -93% | ? | 15µM*
Cc1ccc2c(Cl)c(C(=O)NC3CC3)sc2c1 | 4µM* | 4.8µM* | 2µM* | · | ? | ?
O=C(NCc1nnc(SCC(=O)N2CCOCC2)o1)c1c(F)cccc1F | 10% | 3% | 0% | · | 5% | -7%
COc1ccc(NC(=O)CC2S/C(=N\c3nccs3)N(C)C2=O)cc1 (stereo unspecified) | -5% | -4% | -2% | · | 5% | -3%
Cc1ccc(C(C)C)c(OCC(=O)N/N=C/c2cccn2C)c1 | -3% | 2% | -4% | · | -5% | 18µM*
SMILES | Rab9 promoter act | FLuc counter | NPC1 promoter act | SMN2 splice enh | ELG1 genotoxic | ELG1 DNA repair
COc1ccccc1-n1c(CNC(=O)c2ccco2)n[nH]c1=S | 1% | -3% | -1% | · | 4% | 17%
COc1cc(C)nc(N2CCCC(C(=O)NC3CCC(C)CC3)C2)n1 (stereo unspecified) | 4µM* | 11µM* | 3.2µM* | ? | ? | ?
O=C(c1cc(-c2ccccc2)on1)N1CCCc2ccccc21 | ? | 24µM* | 13% | · | ? | ?
COCCn1c(C)cc(C(=O)CSc2cc(C)c3ccccc3n2)c1C | 11% | 13µM* | 1% | -14% | 1% | -22%
N#C/C(=C\c1cc([N+](=O)[O-])c(N2CCCCC2)cc1N1CCCCC1)c1nn(-c2ccccc2)c(N)c1C#N | -1% | -2% | -5% | 27% | 0% | -2%
O=C(CSc1nc(-c2ccccc2)cs1)NCc1ccco1 | 3% | ? | 0% | -8% | 23µM* | ?
CCOc1ccc(NCc2cccn2-c2nnc(N3CCC(C(=O)NCCc4ccc(OC)c(OC)c4)CC3)s2)cc1 | · | -14% | · | -35% | · | ·
N#C/C(=C\c1ccc(Sc2ccc(Cl)cc2)o1)c1nc2ccccc2[nH]1 | 21% | -10% | 6% | -19% | -6% | ?
Oc1cc(-n2cccn2)c(O)cc1-n1cccn1 | -2% | 17µM* | -1% | · | ? | ?
O=C(NC1CCCCC1)c1cccc(OCc2ccccc2)c1 | 2% | 1% | -2% | · | -5% | -2%
CCNc1ccc(C(=O)N/N=C/c2c(C)nn(-c3ccccc3)c2N2CCCC2)cc1[N+](=O)[O-] | -3% | 4% | 1% | -13% | -7% | 21µM*
C=CCC1(CC=C)CCCN1C(=O)C1CCC(=O)N(CCc2ccccc2)C1 (stereo unspecified) | 2.8µM* | 11µM* | 4µM* | · | ? | ?
O=C(Nc1cccc(C(F)(F)F)c1)C1CCN(S(=O)(=O)c2ccc(N3CCCC3=O)cc2)CC1 | -15% | 0% | -10% | · | -10% | -25%
CCC(=O)NCCc1nc2cc(NC(=O)COc3ccccc3)ccc2n1C | ? | ? | ? | · | 19% | ?
CCCCN(C)S(=O)(=O)c1ccc(NC2=NS(=O)(=O)c3ccccc32)cc1 | · | 5% | · | -17% | · | ·
CC(=O)c1ccc(N2CCN(Cc3nc(Cc4ccccc4)no3)CC2)cc1 | -1% | 0% | -7% | · | -2% | ?

Screens: PubChem BioAssay, National Center for Advancing Translational Sciences (NCATS)
